In the library only some 28% were active in any assay of this set; here they are far more common.
CYP2C9 activ: activators of human CYP2C9; recombinant CYP2C9, luciferin-H conversion, luminescence; active compounds read high; factor 1 = untreated enzyme, 0 = blocked; activation factor at 5 µM; 96,000 compounds, 1.4% hits; AID 1024;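 active = activation factor of 2 or more for CYP2C9 at a 5 µM dose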;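 also: 0 = sulfaphenazole-blocked wells and 1 = vehicle-only wells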
Mac1 fbg inh: inhibitors of human CD11b/CD18 binding to fibrinogen. P05107+P11215. K562 CD11b/CD18 adhesion to fibrinogen, ATPlite luminescence; Mn2+ added to activate the integrin. inhibition, % at 10 µM. 93,000 compounds, 0.54% hits. AID 1497;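 active = primary inhibition of 50% or more at 10 µM, then 40% or more on retest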
Target sequence (P05107 whole entry, looked up, other chains not shown): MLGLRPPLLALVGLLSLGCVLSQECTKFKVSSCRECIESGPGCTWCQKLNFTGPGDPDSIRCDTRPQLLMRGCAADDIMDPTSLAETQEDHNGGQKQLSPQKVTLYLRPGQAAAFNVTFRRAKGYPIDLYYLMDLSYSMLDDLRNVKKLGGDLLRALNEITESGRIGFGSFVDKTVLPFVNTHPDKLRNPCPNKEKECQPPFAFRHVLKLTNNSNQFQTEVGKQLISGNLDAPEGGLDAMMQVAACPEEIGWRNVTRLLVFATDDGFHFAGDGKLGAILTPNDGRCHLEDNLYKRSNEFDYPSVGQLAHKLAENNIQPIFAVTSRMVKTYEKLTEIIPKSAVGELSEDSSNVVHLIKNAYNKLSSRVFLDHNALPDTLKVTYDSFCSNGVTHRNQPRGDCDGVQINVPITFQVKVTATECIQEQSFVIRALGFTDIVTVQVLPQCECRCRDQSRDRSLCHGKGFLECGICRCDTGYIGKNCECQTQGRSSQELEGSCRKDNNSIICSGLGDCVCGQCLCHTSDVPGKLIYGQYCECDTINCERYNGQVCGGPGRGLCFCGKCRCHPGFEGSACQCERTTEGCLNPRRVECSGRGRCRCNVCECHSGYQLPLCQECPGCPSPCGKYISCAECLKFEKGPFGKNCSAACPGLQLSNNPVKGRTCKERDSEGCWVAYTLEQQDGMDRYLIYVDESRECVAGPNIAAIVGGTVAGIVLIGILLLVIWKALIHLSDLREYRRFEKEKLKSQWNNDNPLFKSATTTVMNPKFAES
CYP2C19 act: cytochrome P450 2C19 (human) activation | P33261 | recombinant CYP2C19, luciferin-H EGE luminescence; active compounds read high; 0 = fully inhibited enzyme, 1 = untreated enzyme | activation factor at 5 µM | 96,000 tested, under 10 active;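 active = activation factor of at least 2 at 5 µM in the primary screen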;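 also: 0 = wells with 2.5 mM tranylcypromine and 1 = vehicle-only wells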
CYP2C19 inh: blocks human cytochrome P450 2C19; inhibition, % at 5 µM; 96,000 compounds, 21% hits; P33261; CYP2C19 Supersomes, luciferin-H EGE luminescence, 30 min;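 active = CYP2C19 inhibition above a set limit at 5 µM in the primary screen, cut at about 50% in these data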;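 also: plate controls were negative control wells for no effect and 2.5 mM tranylcypromine positive control for full effect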
CD11b adhes enh: enhancers of human CD11b/CD18 binding to fibrinogen; K562 CD11b/CD18 adhesion to fibrinogen, ATPlite luminescence; activation, % at 10 µM; 93,000 compounds, 0.07% hits; AID 1499;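 active = 10 µM primary screen giving 50% or more activity, confirmed by 40% or more on retest at that dose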
CYP2C9 inh: blocks human cytochrome P450 2C9 | P11712 | CYP2C9 Supersomes, luciferin-H conversion, luminescence | inhibition, % at 5 µM | 96,000 compounds, 20% hits;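 active = blocking of liver enzyme CYP2C9 beyond about 50% at 5 µM, limit read from the data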
Starred values were filed as active, the others as inactive; / = not tested or not shown.

SMILES	CYP2C9 activ	Mac1 fbg inh	CYP2C19 act	CYP2C19 inh	CD11b adhes enh	CYP2C9 inh
CCCCCCOC(=O)Sc1nc2ccccc2o1	0.3	29.4	0.5	51.8*	-3.7	65.1*
Cc1c(C(=O)OCC(C)C)[nH]c2c1C(=O)CC(c1cccs1)C2 (centres undefined)	0.1	9.7	0.2	79.7*	1.7	92.2*
Cc1ccc(SCCC(=O)N2CCCC2)cc1	0.5	-14.0	0.1	90.5*	-0.3	49.4
Cc1onc(-c2ccccc2Cl)c1C(=O)Nc1nnc(-c2ccc(Cl)cc2Cl)s1	0.3	87.8	1	4.5	-14.6	65.6*
C=CCn1c(SCC#N)nc2c(c1=O)C(C)(C)Cc1ccccc1-2	0.6	/	0.7	27.8	/	40.8
CCn1cc([N+](=O)[O-])c(C(=O)Nc2cc(C)on2)n1	1.2	11.1	0.9	5.5	-5.7	-18.0
Cc1ccc(C(=O)CSc2nnc(-c3ccccc3N)n2C)cc1	0.7	5.4	0.7	26.7	-3.1	31.2
COc1ccc(S(=O)(=O)N2CCC(N3CCN(c4ccccc4)CC3)CC2)cc1	1	/	0.8	15.2	/	4.0
COc1ccccc1NC(=O)CN1C(=O)C2(OCCCO2)c2ccccc21	0.3	-12.7	0.2	80.5*	-3.3	70.4*
O=C(CSCCSCC(=O)c1ccco1)c1ccco1	0.7	3.8	1	3.6	-2.3	28.1
N#CC1=C(N)Oc2cc3ccccc3cc2C1c1cccnc1 (centres undefined)	0.2	-3.1	0.3	65.8*	-0.5	82.1*
c1ccc2nc(-c3ccncc3)ccc2c1	0.6	/	0.3	67.8*	/	36.0
CC(=O)NC1CC(C)(C)N(OC(C)=O)C(C)(C)C1	1	-9.0	0.8	17.6	-0.6	-3.1
CCCn1c(N)c(C(=O)CSc2nc3ccccc3n2CCC#N)c(=O)n(C)c1=O	1	-9.8	1	-1.5	-6.0	1.6
CCOc1ccc(N2C(=O)CC(NCCc3ccc(S(N)(=O)=O)cc3)C2=O)cc1 (centres undefined)	0.9	10.0	0.9	13.7	-0.8	6.6
Cn1c(C(=O)N(Cc2ccccc2)Cc2cccs2)cc2sccc21	0.3	10.6	0.5	47.1	-1.8	73.2*
CCOC(=O)c1sc(NC(=O)CSc2n[nH]c(-c3ccncc3)n2)c(C#N)c1C	0.5	38.3	1	3.5	-4.0	50.6*
O=C(CCC(=O)OCC(=O)c1ccc(Br)cc1)Nc1ccc(Br)c2cccnc12	3*	9.9	0.7	31.2	-1.8	-198.7
O=C(NC12CC3CC(CC(C3)C1)C2)N1CCC(O)CC1	1	7.0	1	0.9	-2.9	4.5
COc1ccc(C(=O)N2CCN(c3nc4cc(C)ccc4cc3C#N)CC2)c(OC)c1	0.4	5.1	1	-1.6	3.6	55.3*
O=C(OCc1ccc(Cl)c(Cl)c1)c1cnccn1	0.9	-16.4	0.4	60.9*	4.5	6.5
CN(C)CCNC(=O)c1ccc(-c2nn(C)c(=O)c3ccccc23)cc1	0.9	-33.5	1.1	-5.0	-2.8	5.3
CC(SCc1ccccc1)C(=O)Nc1ccc2c(c1)OCO2 (centres undefined)	0.3	9.4	0	98.1*	-3.6	73.0*
COC(=O)C(C)Sc1nnc(-c2ccncc2)o1 (centres undefined)	0.8	-28.5	0.1	89.3*	2.3	19.8
Cc1c(NC(=O)C2CCCN(S(=O)(=O)c3cnc[nH]3)C2)c(=O)n(-c2ccccc2)n1C (centres undefined)	1.1	9.2	1.1	-10.5	0.3	-6.6
SMILES	CYP2C9 activ	Mac1 fbg inh	CYP2C19 act	CYP2C19 inh	CD11b adhes enh	CYP2C9 inh
COc1ccc(NC(=O)CSc2nnc(-c3ccccc3C)n2N)cc1	0.3	-7.0	0.4	57.6*	-3.1	74.1*
Nn1c(SCC(=O)Nc2cccc(F)c2)nnc1C1CCCCC1	0.5	-15.6	0.5	54.3*	1.4	52.8*
C=C(C)Cn1c(SCCCO)nc2c1c(=O)[nH]c(=O)n2C	1.3	-6.1	1.2	-20.3	-0.7	-33.1
COc1cccc(C(=O)CSc2nnc(CNS(C)(=O)=O)n2-c2ccc(C)cc2)c1	0.6	-20.3	0.7	32.7	0.0	38.6
C=CCn1c(Cc2ccc(OC)cc2)nnc1SCC(=O)NCCc1ccccc1	0.7	-4.8	0.7	26.3	9.2	30.5
O=C1c2oc3ccccc3c(=O)c2C(c2cccnc2)N1Cc1ccco1 (centres undefined)	0.8	-13.2	0.9	5.4	0.3	18.0
Cn1cc(SCC(=O)N2CCCc3ccccc32)c2ccccc21	0.8	-16.5	0	98.3*	9.4	18.0

Screens from PubChem BioAssay.
